Assay outcomes: PubChem BioAssay, National Center for Advancing Translational Sciences (NCATS)
MARV entry inh – qHTS for inhibitors of binding or entry into cells for Marburg Virus. Marburg virus pseudotyped entry inhibition, cell reporter. Potency, µM (series often up to 37.8 µM), actives largely listed as inhibitors. 1.8% of 300,000 active. AID 540276, 2011; calls by dose curve; tested in HEK293 cells
FMDV inh – High Throughput Screening for Foot and Mouth Disease Virus Antivirals; FMDV antiviral cell-based qHTS; Potency, µM (titrated, usually from 57.9 µM), usual class: inhibitors; 1.2% of 410,000 active; AID 1159524, 2015; calls by dose curve; tested in HEK293T cells; further: read-out not given here; nearly all actives have a fitted effect of over 45% in size
Lassa entry inh – qHTS for Inhibitors of binding or entry into cells for Lassa Virus | 1.2% of 300,000 active | Potency, µM (doses to about 37.9 µM), actives largely listed as inhibitors | Lassa virus pseudotype entry inhibition, cell reporter; calls by dose curve; tested in HEK293 cells; further: nearly all actives have a fitted effect of over 50% in size
Shiga inhibitor – A qHTS for Small Molecule Inhibitors of Shiga Toxin; inhibition, % at 38.7 µM; AID 2315, 2010; Vero cells, Shiga toxin protein synthesis inhibition reporter; 9.2% of 290,000 active; in the data active means inhibition mostly above about 28%, no sharp cut-off; inactive means mostly below about 43%
Cycloheximide cs – Cycloheximide Counterscreen for Small Molecule Inhibitors of Shiga Toxin | cell reporter, cycloheximide protein synthesis inhibition counterscreen | max response, % | 12% of 300,000 active | AID 2314, 2010; in the data active means max response mostly above about 13%, no sharp cut-off; inactive means mostly below about 14%; further: read at 38.3 µM for the half of the compounds with a filed dose
HCV inh – qHTS Assay for Inhibitors of Hepatitis C Virus (HCV) | Huh7.5.1 HCVcc-Cre infection, luciferase reporter, 44 h | Potency, µM (series often up to 41.8 µM), most hits filed as inhibitors | 3.4% of 340,000 active | AID 651820, 2012; active means well fitted inhibition curve with a large enough effect; inconclusive means small, poorly fitted or top-dose-only effect, or another doubt; inactive means no such curve, though single readings can be large or run the other way
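Compounds are dispensed onto cells plated 4 h earlier at 1,000 per well, with HCVcc-Cre virus (about 0.5 moi) added next. Following 44 h of culture, luminescent signal is measured for 15 sec after 15 min with substrate at room temperature.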
Large screens that a line does not name were inactive. In the library only some 13% were active in any assay of this set; here they are far more common.

Cc1cc(=O)[nH]c(N/N=C/c2ccc(O)c(O)c2)n1	none
CC1CCCC(NC(=S)NC(=O)c2ccccc2Br)C1C (stereo unspecified)	Lassa entry inh inconclusive, Shiga inhibitor active
COc1ccc(CCNC(=O)C(=O)NCCC2CCCCN2S(=O)(=O)c2cccs2)cc1 (stereo unspecified)	FMDV inh 32µM, Lassa entry inh inconclusive, HCV inh inconclusive (no result: Shiga inhibitor, Cycloheximide cs)
FC(F)(F)c1cnc(NNC(=S)Nc2ccccc2Cl)c(Cl)c1	MARV entry inh inconclusive, FMDV inh 10µM, Lassa entry inh inconclusive, HCV inh inconclusive
Cc1cc2n(n1)SC(Nc1ccccc1)N2 (stereo unspecified)	Cycloheximide cs 32
COC(=O)c1[nH]c2cc(OC)ccc2c1NC(=O)CCN1CCN(c2cccc(C)c2C)CC1	MARV entry inh inconclusive, FMDV inh 40µM, Lassa entry inh inconclusive, HCV inh 6.3µM
C=C1CCN([C@@H](Cc2ccccc2)C(=O)NCc2ccc(Cl)cc2)S(=O)(=O)c2ccccc21	none (no result: MARV entry inh, Lassa entry inh, Shiga inhibitor, Cycloheximide cs)
C=CCn1cccc(C(=O)Nc2cc(OC)c(OC)c(OC)c2)c1=O	MARV entry inh inconclusive, HCV inh inconclusive
CCOc1ccc(NC(=O)COC(=O)c2ccc3c(c2)OCO3)cc1	none (no result: MARV entry inh, Lassa entry inh, Shiga inhibitor, Cycloheximide cs)
CCNC(=O)c1ccc(C2SCC(=O)N2CCc2ccccc2)cc1 (stereo unspecified)	Lassa entry inh inconclusive
COc1ccc(CCCC(=O)N/N=C/c2cccc(OC)c2O)cc1C	MARV entry inh inconclusive, Lassa entry inh inconclusive, Shiga inhibitor 52, Cycloheximide cs 28, HCV inh inconclusive
COC(=O)c1ccc(CSc2nnc(C)s2)cc1	MARV entry inh inconclusive, Shiga inhibitor 67, Cycloheximide cs 38
Cc1cc(-c2nnc(CCC(=O)NCC(C)c3ccccc3)o2)no1 (stereo unspecified)	MARV entry inh inconclusive, Lassa entry inh inconclusive
CC[C@]12c3[nH]c4ccc(OC)cc4c3CCN1C(=O)C(CC(=O)NCCCn1ccnc1)C[C@@H]2C(=O)N1CCN(C(=O)C2CC2)CC1 (stereo partly specified)	none (no result: MARV entry inh, Lassa entry inh, Shiga inhibitor, Cycloheximide cs)
Cc1cc(C)n2cc(CSc3nnc(SCc4cn5c(C)cc(C)nc5n4)s3)nc2n1	none (no result: MARV entry inh, FMDV inh, Lassa entry inh, HCV inh)
CCn1c(SCC(=O)NC2CC2)nnc1-c1cccs1	none (no result: MARV entry inh, Lassa entry inh, Shiga inhibitor, Cycloheximide cs)
COc1ccc(-c2csc(N3CCC(C(N)=O)(N4CCCCC4)CC3)n2)cc1	Lassa entry inh 23µM, HCV inh inconclusive (no result: FMDV inh)
COCCN1CSC(=S)N(Cc2ccco2)C1	MARV entry inh inconclusive
COc1ccccc1C=C1CCc2ccccc2C1=O	none (no result: MARV entry inh, Lassa entry inh, Shiga inhibitor, Cycloheximide cs, HCV inh)
CCOC(=O)Nc1sc2c(c1C#N)CCC(C)C2 (stereo unspecified)	MARV entry inh inconclusive, Shiga inhibitor 91, Cycloheximide cs 46
Cn1nnc2c[n+](CC(=O)c3ccc4ccccc4c3)cc(Br)c21	MARV entry inh 11µM, FMDV inh inconclusive, Lassa entry inh inconclusive, Cycloheximide cs 15, HCV inh inconclusive
N=c1n(CCN2CCCC2)c2ccccc2n1CC(O)c1ccco1 (stereo unspecified)	MARV entry inh inconclusive, Lassa entry inh inconclusive, HCV inh inconclusive
O=C(/C=C\c1ccco1)Oc1cccc2cccnc12	MARV entry inh inconclusive, Cycloheximide cs 23, HCV inh inconclusive
C=CCn1c(SCc2c(C(=O)OC)sc(N)c2C(=O)OC)nnc1-c1ccc(Br)cc1	MARV entry inh inconclusive, HCV inh inconclusive
COc1ccc(-c2nc3ccccc3n2Cc2ccc(Cl)cc2)cc1	MARV entry inh inconclusive, Lassa entry inh inconclusive (no result: Shiga inhibitor, Cycloheximide cs, HCV inh)
O=C(COc1ccccc1N1C(=O)c2ccccc2C1=O)c1ccc(Cl)cc1	Shiga inhibitor 34, Cycloheximide cs 20
Clc1ccc2oc(-c3ccccc3)cc(=NCCCN3CCOCC3)c2c1	MARV entry inh inconclusive, Shiga inhibitor 92.6, Cycloheximide cs 24.8, HCV inh inconclusive (no result: Lassa entry inh)
Cc1ccccc1OCCn1cc(C=O)c2ccccc21	MARV entry inh inconclusive, FMDV inh inconclusive
COc1ccccc1N1CCN(/N=C/c2cccc(O)c2)CC1	Shiga inhibitor 85, Cycloheximide cs 29 (no result: MARV entry inh, Lassa entry inh)
CNc1sc(C(=O)c2ccc(F)cc2)c(N)c1-c1nc2ccccc2s1	Cycloheximide cs 29, HCV inh inconclusive
COc1cccc(CN2CC(C(=O)N(C)Cc3ccc(C)cc3)CCC2=O)c1 (stereo unspecified)	Cycloheximide cs 43 (no result: MARV entry inh, Lassa entry inh)
CCn1c(=N)n(CC(O)c2ccccc2)c2ccccc21 (stereo unspecified)	MARV entry inh inconclusive
CC(C)CCn1c(=O)c2ccccc2n2c(CCl)nnc12	MARV entry inh inconclusive, FMDV inh 32µM, Lassa entry inh inconclusive, HCV inh inconclusive
CCC(C(=O)NCc1ccccc1Cl)n1c(=O)c2cccn2c2ccccc21 (stereo unspecified)	none (no result: MARV entry inh, Shiga inhibitor, Cycloheximide cs, HCV inh)
Cc1ccc(CSc2nc3ccncc3n2CC(=O)Nc2cc(C)cc(C)c2)cc1	MARV entry inh inconclusive
COc1ccc(C2=C(N)c3ccccc3C2=O)cc1	Cycloheximide cs 42.3 (no result: FMDV inh)
O=C(O)c1ccc(/C=C2\COc3ccccc3C2=O)cc1	MARV entry inh inconclusive, FMDV inh 22.4µM, Lassa entry inh inconclusive, Cycloheximide cs 22.2
CCc1c(C)nc(SCC(=O)NNC(=O)c2ccco2)[nH]c1=O	Shiga inhibitor 39, Cycloheximide cs 30 (no result: MARV entry inh, Lassa entry inh)
CCCc1nc(SCc2ccc(OCC)cc2)n[nH]1	MARV entry inh inconclusive
CCOc1ccc(OCC)c(NC(=O)c2ccc(CNc3c(N4CCCC4)c(=O)c3=O)cc2)c1	Lassa entry inh inconclusive
O=C(NC(=S)Nc1ccccc1)c1ccc(Br)o1	Shiga inhibitor 79, Cycloheximide cs 36 (no result: MARV entry inh, Lassa entry inh)
COc1ccccc1CNC(=O)CSc1ccsc1[N+](=O)[O-]	Shiga inhibitor 85.3, Cycloheximide cs 43.2 (no result: MARV entry inh, Lassa entry inh)
Nc1ncnc2c1ncn2CCc1ccccc1	MARV entry inh inconclusive, Shiga inhibitor 44.0, Cycloheximide cs 29.3
Nc1nn(S(=O)(=O)c2cccc3nsnc23)cc1-c1ccc(Br)cc1	MARV entry inh inconclusive, HCV inh 10µM
CCN1/C(=C/c2ccc3ccccc3[n+]2CC)C=Cc2ccccc21	MARV entry inh 3.55µM, FMDV inh inconclusive, Lassa entry inh 5.62µM, HCV inh 4.47µM
COc1ccc(CNC(=O)C2CCN(c3nnc(C)c4c(C)n(-c5ccc(C)cc5)nc34)CC2)cc1	none (no result: MARV entry inh, Shiga inhibitor, Cycloheximide cs, HCV inh)
C/C(=N/OC(=O)c1ccc(F)cc1)c1ccc(C)cc1	none
Cc1ccc(NC(=O)COC(=O)c2ccc(Cl)cc2)cc1S(=O)(=O)N(C)C	none
O=[N+]([O-])c1cccc(NN=Nc2ccccc2)c1	Shiga inhibitor 40, Cycloheximide cs 29, HCV inh inconclusive (no result: MARV entry inh, Lassa entry inh)
CC(C)C(=O)Nc1ccc(NC(=O)c2ccc([N+](=O)[O-])cc2Cl)cc1	MARV entry inh inconclusive, HCV inh inconclusive
COc1cc(C23CCCN(CCC(C(C)(C)C)C2)C32OCCO2)cc(OC)c1OC (stereo unspecified)	none (no result: MARV entry inh, Lassa entry inh, Shiga inhibitor, Cycloheximide cs, HCV inh)
Cc1[nH]c2ccccc2c1C(=O)CSc1ccccc1	MARV entry inh inconclusive, Cycloheximide cs 28
O=C(NC1CCCCC1)C(c1cccc2ccccc12)n1c(=O)c(-c2cc3ccccc3[nH]2)nc2ccccc21 (stereo unspecified)	none (no result: MARV entry inh, Lassa entry inh, Shiga inhibitor, Cycloheximide cs, HCV inh)
Cc1ccc(C(=O)OCC(=O)c2c[nH]c3ccccc23)cc1NC(=O)c1ccco1	MARV entry inh inconclusive, Cycloheximide cs 19, HCV inh inconclusive
CC(C)(C)N(Cc1ccccc1)C(=O)COc1cccnc1[N+](=O)[O-]	none (no result: MARV entry inh, Lassa entry inh)
Fc1ccc(-c2nc3n(n2)Cc2ccccc2-3)cc1	MARV entry inh inconclusive, Lassa entry inh 12.6µM, Shiga inhibitor 66.2, Cycloheximide cs 42.2, HCV inh inconclusive
Cc1ccc(C(=O)Nc2cccc(S(=O)(=O)N3CCCCC3)c2)cc1S(=O)(=O)N1CCOCC1	FMDV inh inconclusive, HCV inh 8.91µM (no result: MARV entry inh, Lassa entry inh, Shiga inhibitor, Cycloheximide cs)
CN(c1ccccc1)S(=O)(=O)c1cccc(NC(=O)CSc2ncn[nH]2)c1	MARV entry inh inconclusive, FMDV inh 35µM, Lassa entry inh inconclusive, HCV inh inconclusive
C[N+](C)(C)CC1CCCc2ccccc2C1=O (stereo unspecified)	MARV entry inh inconclusive, FMDV inh inconclusive, Lassa entry inh inconclusive, HCV inh 11µM (no result: Shiga inhibitor, Cycloheximide cs)
COc1ccc(Cl)cc1CC=NNC(=O)c1ccncc1	none (no result: Shiga inhibitor, Cycloheximide cs)
CCOc1ccc(-c2nc(CSCC(=O)NCc3ccc(C)cc3)c(C)o2)cc1	none (no result: MARV entry inh, Shiga inhibitor, Cycloheximide cs, HCV inh)
CCOc1ccc(CCNC(=O)c2cccs2)cc1OCC	none
CC(=O)NC(CCCCNC(=S)NC1CCCCC1)C(=O)O (stereo unspecified)	MARV entry inh inconclusive
COc1ccc(CC(=O)Nc2ccc(S(=O)(=O)Nc3nccs3)cc2)cc1	Lassa entry inh inconclusive
O=C(OCCN1CCN(c2ncc(C(F)(F)F)cc2Cl)CC1)c1ccc(Cl)cc1	none
